HCV inh: qHTS Assay for Inhibitors of Hepatitis C Virus (HCV). Huh7.5.1 HCVcc-Cre infection, luciferase reporter, 44 h. Potency, µM (doses to about 41.8 µM), usual class: inhibitors. 3.4% of 340,000 active. AID 651820, 2012; active means well fitted inhibition curve with a large enough effect; inconclusive means small, poorly fitted or top-dose-only effect, or another doubt; inactive means no such curve, though single readings can be large or run the other way
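1,000 cells/well; 4 h culture; + compound; + HCVcc-Cre (~0.5 moi); 44 h; luciferase substrate, RT 15 min; read 15 sec.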
Lassa entry inh: qHTS for Inhibitors of binding or entry into cells for Lassa Virus. AID 540256, 2011. 1.2% of 300,000 active. Lassa virus pseudotype entry inhibition, cell reporter. Potency, µM (doses to about 37.9 µM), actives largely listed as inhibitors; calls by dose curve; tested in HEK293 cells; further: nearly all actives have a fitted effect of over 50% in size
FMDV inh: High Throughput Screening for Foot and Mouth Disease Virus Antivirals. FMDV antiviral cell-based qHTS. Potency, µM (series often up to 57.9 µM), hits mostly inhibitors. 1.2% of 410,000 active. AID 1159524, 2015; calls by dose curve; tested in HEK293T cells; further: read-out not given here; nearly all actives have a fitted effect of over 45% in size
HCMV antiviral: qHTS Assay for inhibitors of the human cytomegalovirus (HCMV) | activity change, negative = inhibition, % at 57.5 µM | 4.5% of 410,000 active | HFF cells, HCMV-luciferase reporter, 72 h; active compounds read low; in the data active means activity change below about -60%; inconclusive means no clear call, values can overlap the other calls; inactive means above about -39%
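Two-dose cell screen: HFF monolayers treated with compounds and infected with luciferase-expressing HCMV at 1 PFU/cell, 72 h at 37C, then lysed for luciferase measurement.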
MARV entry inh: qHTS for inhibitors of binding or entry into cells for Marburg Virus. Marburg virus pseudotyped entry inhibition, cell reporter. Potency, µM (titrated, usually from 37.8 µM), actives largely listed as inhibitors. 1.8% of 300,000 active. AID 540276, 2011; calls by dose curve; tested in HEK293 cells
Of the large screens only hits and unclear results are named; the others gave an inactive call; ! = a repeat was not active. This is a sample that favours compounds with a hit; in the whole collection about 7.9% have one here.

Cc1ccc(CNC(=O)c2cc3c(=O)n4ccccc4nc3n(Cc3ccco3)c2=N)cc1	HCV inh inconclusive, FMDV inh inconclusive
O=S(=O)(NCC(c1ccco1)S(=O)(=O)c1ccccc1)c1cc(F)ccc1F (stereo not drawn)	HCMV antiviral -68.6 (no result: HCV inh, MARV entry inh)
C=CC(C1=CC(=O)C(OC)=CC1=O)c1ccccc1 (stereo not drawn)	none (no result: HCV inh, Lassa entry inh, HCMV antiviral, MARV entry inh)
O=C(Cn1nc(C(F)(F)F)c2c1CCCC2)Nc1cccc(Cl)c1	FMDV inh inconclusive, HCMV antiviral inconclusive (no result: HCV inh, MARV entry inh)
COC(=O)c1cc(C)nc2c1C(=O)C(=O)C=C2N1CCOCC1	HCV inh 2.5µM, Lassa entry inh inconclusive, FMDV inh 3.5µM, HCMV antiviral -93, MARV entry inh inconclusive
N#Cc1ccccc1NC(=O)CSC1=Nc2ccccc2C2CC=NN12 (stereo not drawn)	FMDV inh inconclusive, HCMV antiviral -60
COc1cc(C=O)ccc1OCCCOc1ccccc1C(=O)O	Lassa entry inh inconclusive, FMDV inh 8.9µM, MARV entry inh inconclusive
CCN(CC)CCN1C(=O)C(=O)/C(=C(\O)c2ccc(F)cc2)[C@@H]1c1ccncc1	none (no result: HCV inh, Lassa entry inh, FMDV inh, HCMV antiviral)
CCCc1nc2ccc(Br)cc2c(=O)n1-c1ccc([N+](=O)[O-])c(C(F)(F)F)c1	HCV inh inconclusive, Lassa entry inh inconclusive, FMDV inh inconclusive, HCMV antiviral -86.8, MARV entry inh inconclusive
CC(C)Cc1nc(N2CCN(C(=O)c3ccco3)CC2)c(C#N)c2c1CCCC2	HCV inh 10µM, FMDV inh inconclusive (no result: Lassa entry inh, MARV entry inh)
NS(=O)(=O)c1ccc(CCNCC(=O)N2CCC(Cc3ccccc3)CC2)cc1	HCV inh 11µM, HCMV antiviral -61 (no result: Lassa entry inh, MARV entry inh)
COc1ccc(-c2noc(-c3ccccc3C(=O)Nc3cccnc3)n2)cc1	HCV inh 10µM, FMDV inh inconclusive, MARV entry inh inconclusive
Cc1c(C(=O)N2CCCCCC2)sc2ncnc(NCC3CCCO3)c12 (stereo not drawn)	none (no result: HCV inh, Lassa entry inh, HCMV antiviral, MARV entry inh)
COc1cc(C2=NOC(C(=O)NCc3ccc(F)cc3)C2)cc(OC)c1OC (stereo not drawn)	HCV inh inconclusive, HCMV antiviral -84, MARV entry inh inconclusive
CCc1nc2ccccc2c(C(=O)O)c1C	HCV inh inconclusive
CC(C)=CCCC1(C)C=Cc2c(O)c3c(c(CC=C(C)C)c2O1)OC12C(=CC4CC1C(C)(C)OC2(C/C=C(/C)C(=O)O)C4=O)C3=O (stereo not drawn)	FMDV inh 5.62µM (no result: HCV inh, Lassa entry inh, HCMV antiviral, MARV entry inh)
COC(=O)c1cccc(NC(=O)c2ccc3c(c2)C(=O)N(CC2CCCO2)C3=O)c1 (stereo not drawn)	FMDV inh inconclusive
Cc1cc(NC(=O)CSc2nnc(-c3ccco3)n2C)no1	HCMV antiviral -60 (no result: Lassa entry inh, MARV entry inh)
Cc1ccc(C)n1C1C(=O)N(C)c2ccc(Cl)cc21 (stereo not drawn)	none (no result: HCV inh, Lassa entry inh, FMDV inh, MARV entry inh)
O=C(COC(=O)c1ccc(S(=O)(=O)NCc2ccco2)cc1)Nc1ccccc1OC(F)F	HCV inh 11µM!
CCCNC(=O)c1cc2c(c(-c3cccc(-c4ccc(F)cc4)c3)n1)[C@H](CCO)N(S(=O)C(C)(C)C)C2 (stereo partly drawn)	none (no result: HCV inh, Lassa entry inh, MARV entry inh)
O=C(CN1C(=O)C2CCCCN2c2ccc(C(=O)N3CCCC3)cc21)NCc1cccc(F)c1 (stereo not drawn)	none (no result: HCV inh, MARV entry inh)
O=C(CN1CCN(CCN2C(=O)c3cccc4cccc(c34)C2=O)CC1)c1ccc(Cl)cc1	HCV inh inconclusive (no result: FMDV inh, HCMV antiviral)
CCCCc1c(C)c(C#N)c2nc3ccccc3n2c1Nc1c(C)n(C)n(-c2ccccc2)c1=O	HCV inh inconclusive, HCMV antiviral -90
N=c1c(C(=O)NCc2ccc(F)cc2)cc2c(=O)n3ccccc3nc2n1Cc1ccco1	HCV inh 1µM, FMDV inh inconclusive, MARV entry inh inconclusive
S=C(NCCc1ccccc1)Nc1ccc(Br)cn1	HCMV antiviral -102
O=C(OC1CCCCC1)c1ccc(NC(=O)C2CCCCC2)cc1	HCV inh 25.1µM, Lassa entry inh inconclusive, MARV entry inh inconclusive
Cc1cccc2nc(COc3ccc4ccccc4c3Br)cn12	Lassa entry inh inconclusive, MARV entry inh 10µM
Cc1ccc(Cc2c(-c3ccco3)nc3c4ccccc4ccn23)cc1	none (no result: HCV inh, Lassa entry inh, MARV entry inh)
Cc1oc2ncn(C)c(=O)c2c1C(=O)NCc1ccc(Cl)cc1	none (no result: HCV inh, MARV entry inh)
CCOC(=O)Cn1c(=O)cc(C(F)(F)C(F)(F)F)c2c(C)nn(CC)c21	HCMV antiviral inconclusive (no result: HCV inh, MARV entry inh)
CCc1cnc2c(c1SCC(=O)NCc1ccc(F)cc1)c(=O)n(C)c(=O)n2C	HCMV antiviral inconclusive (no result: HCV inh, MARV entry inh)
Fc1ccc(CNc2nc3ccc(Cl)cc3n3nnnc23)cc1	none (no result: HCV inh)
O=C(N/N=C/c1ccc([N+](=O)[O-])o1)c1cc2c(ccc3ccccc32)o1	HCV inh inconclusive, HCMV antiviral -72 (no result: Lassa entry inh, MARV entry inh)
COc1cc(=O)n2c(c1C(=O)N(C)Cc1nonc1C)CCN(CC1CC=CCC1)CC2 (stereo not drawn)	none (no result: HCV inh, Lassa entry inh, HCMV antiviral, MARV entry inh)
NC(N)=Nc1nc(-c2ccccc2)c2ccccc2n1	HCMV antiviral -95, MARV entry inh inconclusive
CCOC(=O)N1CCN(C(=O)c2ccc3c(c2)NC(=O)/C(=C\c2ccc(OC)c(OC)c2)S3)CC1	HCMV antiviral inconclusive (no result: Lassa entry inh, MARV entry inh)
CCOC(=O)Cn1c(=O)n(-c2ccccc2OC)c2nc(-c3ccc(C(C)C)cc3)nc(C(N)=O)c21	Lassa entry inh inconclusive (no result: HCV inh, MARV entry inh)
COc1ccc(C(=O)CC(=O)c2ccc(C(C)(C)C)cc2)cc1	HCV inh inconclusive (no result: Lassa entry inh, MARV entry inh)
c1cc(-c2nnc3sc(C4CCCCC4)nn23)ccn1	HCMV antiviral -79.9
Brc1ccc(-c2nc(N3CCN(c4ccccc4)CC3)c3ccccc3n2)cc1	Lassa entry inh inconclusive, HCMV antiviral inconclusive (no result: HCV inh, MARV entry inh)
CCc1nc(C)c(C(=O)N2CCCC(C(=O)Nc3cccc(-c4cccc(C)c4)c3)C2)o1 (stereo not drawn)	HCV inh 11.2µM, Lassa entry inh inconclusive, MARV entry inh inconclusive
COCCCNC(=O)c1cnn(-c2ncc3c(n2)-c2ccccc2CCC3)c1C	none (no result: HCV inh, Lassa entry inh, HCMV antiviral, MARV entry inh)
Cc1c(Cl)cccc1N1CCn2c1nc1c2c(=O)n(CC(=O)O)c(=O)n1C	Lassa entry inh inconclusive (no result: HCV inh)
CC1(C)Cc2c(sc(N)c2C#N)C(C)(C)N1	none (no result: Lassa entry inh, MARV entry inh)
Cc1cc(NC(=O)CSc2nc3cc(Cl)ccc3o2)no1	none
COc1cccc(C(=O)Nc2ccc(N3CCN(Cc4ccccc4)CC3)cc2)c1	HCV inh inconclusive, FMDV inh inconclusive, HCMV antiviral inconclusive, MARV entry inh inconclusive
Cn1c(N2CCN(c3ccccn3)CC2)nc2c1c(=O)n(Cc1ccc(Cl)cc1)c(=O)n2C	FMDV inh 20µM, HCMV antiviral -84.1
Cc1nc2c(-c3ccccc3)c(C)nn2c(C)c1CCC(=O)NCc1ccc(Cl)cc1	FMDV inh inconclusive (no result: HCV inh)
COc1cc(=O)n2c(c1C(=O)N(C)Cc1ccsc1)CCN(Cc1c(C)nn(C)c1Cl)CC2	none (no result: HCV inh, Lassa entry inh, HCMV antiviral, MARV entry inh)
Cc1c(C(=O)N2CCC(C)CC2)c(S(=O)(=O)Nc2cccc(C(F)(F)F)c2)c(C)n1C	HCMV antiviral inconclusive (no result: HCV inh, MARV entry inh)
Cc1ccc(-c2[nH]ncc2C(=O)c2cccc(F)c2)c(O)c1	HCV inh inconclusive, HCMV antiviral -75
